# Most compounds without a hit are left out; they make up all but 11% or so of the library.
# L3MBTL1 block: qHTS Assay for the Inhibitors of L3MBTL1 | Potency, µM (doses to about 57.1 µM), for inactives: at the highest dose activity, negative = inhibition, usual class: inhibitors | Lethal(3)malignant brain tumor-like protein 1 (Homo sapiens), Q9Y468 | 230,000 compounds, 0.66% hits | AlphaScreen L3MBTL1–H3K9me1 peptide binding; note: % is set by controls: 0 for no effect and ±100 for the full control effect; nearly all actives have a fitted effect of over 60% in size
#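 AlphaScreen proximity signal between nickel-chelate acceptor and streptavidin donor beads (final 10 ug/mL) reports binding of 50 nM L3MBTL1 to 75 nM biotin-H3 K9me1 peptide; complex incubated with compounds 30 min at room temperature; cefsulodin titration as control.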
# BAZ2B inh: qHTS Assay for Inhibitors of BAZ2B. AlphaScreen BAZ2B-H3K14Ac peptide displacement. 360,000 compounds, 4.4% hits. Potency, µM (titrated, usually from 114 µM), inactives show at the top dose activity change, negative = inhibition, hits mostly inhibitors. Bromodomain adjacent to zinc finger domain protein 2B (Homo sapiens), Q9UIF8; note: % is set by controls: 0 for no effect and ±100 for the full control effect; nearly all actives have a fitted effect of over 60% in size
#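 Multi-concentration screen (max 110 uM) measuring displacement of acetylated histone H3 peptide from BAZ2B by AlphaScreen, using 50 nM protein, 50 nM peptide and 10 ug/mL streptavidin donor plus Ni-chelate acceptor beads.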
# HP1b binding inh: HTS for Inhibitors of HP1-beta Chromodomain Interactions with Methylated Histone Tails. Chromobox protein homolog 1 (Homo sapiens), P83916. AlphaScreen HP1-beta / biotin-H3K9me3 peptide binding. Potency, µM (doses to about 114 µM), for inactives: at the top dose activity change, negative = inhibition, actives largely listed as inhibitors. 390,000 compounds, 0.56% hits; note: nearly all actives have a fitted effect of over 70% in size
#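 HP1-beta protein (50 nM final) preincubated 30 min at room temperature with biotinylated H3(1-18)K9me3 peptide (50 nM) in PBS pH 7.4, 0.01% Tween-20, then compound added for 30 min. AlphaScreen streptavidin donor/nickel chelate acceptor beads (10 ug/mL final), 30 min dark, luminescence read.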
# G9a block: qHTS Assay for Inhibitors of Histone Lysine Methyltransferase G9a | Histone-lysine N-methyltransferase EHMT2 (Homo sapiens), Q96KQ7 | G9a H3K9 monomethylation, AlphaScreen, 2 h | Potency, µM (doses to about 102 µM), for inactives: at the highest dose activity, negative = inhibition, hits mostly inhibitors | 350,000 compounds, 8.8% hits | AID 504332, 2011; note: % is set by controls: 0 for no effect and ±100 for the full control effect; nearly all actives have a fitted effect of over 75% in size
#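 Step 1: enzyme (final 20 nM) with compound, 15 min RT. Step 2: substrate peptide 500 nM and SAM 20 uM, 2 h RT. Step 3: anti-H3K9me1 antibody and AlphaScreen beads, 10 min, then plate read.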
# JMJD2A Tudor: qHTS Assay for Inhibitors of JMJD2A-Tudor Domain | Lysine-specific demethylase 4A (Homo sapiens), O75164 | AlphaScreen JMJD2A-Tudor / H3K4me3 peptide binding | Potency, µM (titrated, usually from 114 µM), without a hit: at the highest dose activity change, negative = inhibition, actives largely listed as inhibitors | 390,000 compounds, 4.4% hits | AID 504339, 2011; note: % is set by controls: 0 for no effect and ±100 for the full control effect; nearly all actives have a fitted effect of over 50% in size
# Target sequence (O75164 whole entry, looked up, the tested form may be a part): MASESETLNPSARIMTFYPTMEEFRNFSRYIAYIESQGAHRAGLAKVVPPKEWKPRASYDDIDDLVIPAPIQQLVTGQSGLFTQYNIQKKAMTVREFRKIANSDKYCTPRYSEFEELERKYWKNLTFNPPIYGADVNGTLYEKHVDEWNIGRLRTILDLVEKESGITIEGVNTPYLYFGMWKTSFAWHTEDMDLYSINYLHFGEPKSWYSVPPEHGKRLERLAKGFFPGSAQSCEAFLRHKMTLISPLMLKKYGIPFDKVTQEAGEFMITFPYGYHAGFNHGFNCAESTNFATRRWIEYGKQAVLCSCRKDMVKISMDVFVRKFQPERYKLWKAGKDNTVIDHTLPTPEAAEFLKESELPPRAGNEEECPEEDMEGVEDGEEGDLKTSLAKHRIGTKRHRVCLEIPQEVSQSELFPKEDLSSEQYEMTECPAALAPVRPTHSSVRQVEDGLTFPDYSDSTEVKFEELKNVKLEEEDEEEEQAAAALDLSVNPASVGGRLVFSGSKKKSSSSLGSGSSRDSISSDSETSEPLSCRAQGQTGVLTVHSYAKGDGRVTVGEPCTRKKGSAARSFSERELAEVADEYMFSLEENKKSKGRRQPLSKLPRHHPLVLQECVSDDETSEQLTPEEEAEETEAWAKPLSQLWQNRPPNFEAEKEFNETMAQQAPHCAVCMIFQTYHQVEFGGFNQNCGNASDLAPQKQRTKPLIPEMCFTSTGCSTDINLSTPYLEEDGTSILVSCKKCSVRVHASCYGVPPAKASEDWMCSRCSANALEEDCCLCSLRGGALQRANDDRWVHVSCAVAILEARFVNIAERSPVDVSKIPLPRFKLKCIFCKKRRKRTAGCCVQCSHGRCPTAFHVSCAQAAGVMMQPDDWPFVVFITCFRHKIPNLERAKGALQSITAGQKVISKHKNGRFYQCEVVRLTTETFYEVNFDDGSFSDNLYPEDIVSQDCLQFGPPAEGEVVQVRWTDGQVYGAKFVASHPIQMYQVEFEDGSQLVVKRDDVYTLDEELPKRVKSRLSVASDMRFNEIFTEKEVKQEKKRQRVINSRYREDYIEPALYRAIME
# * = called active by the depositor; ? = inconclusive; nt = not tested or not shown; [ ] = remark or other dose. Calls come from the whole dose curve; as a rule, active = well fitted inhibition curve with a large enough effect; inconclusive = small, poorly fitted or top-dose-only effect; inactive = no such curve, though single readings can be large or run the other way. Potency is the fitted concentration of half-maximal effect.
SMILES,L3MBTL1 block,BAZ2B inh,HP1b binding inh,G9a block,JMJD2A Tudor
CCCn1nc(NC(=O)c2ccco2)c2cc3cc(C)ccc3nc21,33%,20%,64%,22µM*,10%
COc1cc(/C=C2\SC(=S)N(CCC(=O)Nc3ccccc3)C2=O)cc(OC)c1OC,-22%,?,32%,-24%,-19%[57.1 µM]
Fc1ccc(CSc2nncn2NCc2ccccc2)cc1,4%,0%,32%,16%[59 µM],-2%
Cc1cc(C)c[n+](-c2[nH]c(=O)sc2/C=N/N=C(\[O-])c2cccnc2)c1,nt,?,31%,?,-7%
Cc1ccccc1N1C(=O)CC(Nc2ccc3c(c2)OCO3)C1=O (centres undefined),-9%,?,3%,40µM*,-28%
CC(C)=NNc1nc(-c2ccccc2)c(C)s1,nt,nt,?,32µM*,-35%
O=C1C2C3C=CC(C3)C2C(=O)N1/N=C/c1cn(Cc2ccccc2)c2ccccc12 (centres undefined),35%,77%,12%,67%[12.7 µM],-7%
Cc1cc(=O)c(C(=O)N[C@@H](C(=O)N[C@@H]2C(=O)N3C(C(=O)O)=C(CSc4nnnn4C)CS[C@H]23)c2ccc(O)cc2)c[nH]1,nt,nt,nt,-1%[12.7 µM],nt
COc1cc(C=NNc2ccc(S(=O)(=O)Nc3ccccc3C(=O)O)cc2[N+](=O)[O-])ccc1O,?,nt,?,nt,25µM*
CCOC(=O)C1=C(C)N=c2s/c(=C/c3ccc(OCC(=O)O)cc3)c(=O)n2C1c1ccc(F)cc1 (centres undefined),nt,?,-16%,?,79µM*
CCN1C(=O)/C(=C/C=C2/Sc3ccccc3N2CCO)SC1=S,-7%,-33%,-21%,45µM*,-18%
CCCn1nnc(NC(=S)NC(=O)c2cccs2)n1,8%,-29%,-13%,14µM*,7.9µM*
CC1Cc2cc(/C(O)=C3/C(=O)C(=O)N(CCCn4ccnc4)C3c3ccc(Br)cc3)ccc2O1 (centres undefined),nt,-19%,13%,nt,-8%
CCn1c(SCC(=O)Nc2cccc(Cl)c2)nnc1-c1nonc1NC(C)=O,nt,2%,54%,7%[59 µM],-1%
COc1cc([N+](=O)[O-])ccc1NC(=O)N1CCCCCC1,nt,-39%,26%,4%,-17%
COc1ccc(-n2c(/C=C/c3cc(OC)c(OC)cc3OC)nc3cc4ccccc4cc3c2=O)cc1Cl,nt,28µM*,-3%,-14%[59 µM],?
Cc1cccnc1NC(=S)NC(=O)/C=C/c1ccccc1,-7%,79µM*,14%,?,-26%
CCOC(=O)c1c(C)[nH]c(C(=O)OCc2ccccc2)c1C,nt,-31%,21%,18%,-9%
CCOC(=O)c1c(NC(=O)Cn2cnc([N+](=O)[O-])n2)sc2c1CCCC2,2%,8%,-10%,45µM*,-16%
CN(C)S(=O)(=O)c1cccc(NC(=O)c2c[nH]c3ccccc23)c1,nt,-13%,-25%,?,-26%
Cc1ccccc1N1CCN(C(=O)c2cc(C3CC3)nn2-c2ccccc2)CC1,-1%,8%,46%,20%[59 µM],-14%
CC1=C(C(=O)Nc2ccccc2)C(c2ccccc2C)n2nc(SCC(=O)c3ccc(C)cc3)nc2N1 (centres undefined),nt,-5%,21%,14%[59 µM],-20%
Ic1ccc(N2CCN(Cc3c[nH]c4ncccc34)CC2)cc1,-3%,50µM*,3%,24µM*,89µM*
C[C@H](NC(=O)c1nc[nH]c1C(=O)NC1CCNCC1)C(=O)OC(C)(C)C,3%,50µM*,30%,?,-22%
CC1(C)Oc2ccc3ccc(=O)oc3c2/C(=C/O)C1=O,0%,-21%,25%,45µM*,-10%
SMILES,L3MBTL1 block,BAZ2B inh,HP1b binding inh,G9a block,JMJD2A Tudor
Cc1ccccc1C(=O)Nc1c(C)nc2ccccn2c1=O,nt,5%,13%[57 µM],13%[59 µM],-11%
COc1ccc(N2C(=O)/C(=C\c3ccco3)N=C2SCC(=O)NC(C)C)cc1Cl,-4%,?,-7%,?,-19%
Cc1cc(C)nc(NS(=O)(=O)c2ccc(NC(=O)COc3ccccc3)cc2)n1,-1%,-6%,31%,-2%[59 µM],-2%
Cc1ccc(S(=O)(=O)NC(=O)Nc2ccc(N(C)C)cc2)cc1,nt,14µM*,18µM*,?,22µM*
CCCCOC(=O)Cn1c(=O)oc2ccc(C)cc21,18%,18%,51%,11%[59 µM],5%
CS(=O)(=O)c1ccccc1-c1nnc(NC(=O)c2ccc3ncsc3c2)o1,21%,50µM*,61%,-14%[2.33 µM],56µM*
Cc1ccc(C(=O)CSc2nc3cc(S(=O)(=O)N4CCOCC4)ccc3o2)cc1,-4%,2%,5%,32µM*,-13%
Cc1cc2cc(CN(CCN(C)C)C(=S)NCc3ccco3)c(=O)[nH]c2cc1C,-23%,71µM*,-23%,13%[12.7 µM],?
COCCN(CC(=O)NC1CCCCC1)C(=O)/C=C/C(=O)c1ccc(OC)cc1O,6%,-2%,-36%,nt,-22%[57.1 µM]
O=C(NCC(c1ccc(Cl)cc1)N1CCCCC1)c1ccccc1F (centres undefined),nt,1%,54%,?,4%
COc1ccccc1-c1cc(C(F)(F)F)nc(S(C)(=O)=O)n1,nt,-6%,90%,?,-8%
CCN1CCN(Cc2ccc(NC(=O)c3cc(NC(=O)c4cc(C)on4)cc(OC)c3)cc2C(F)(F)F)CC1,-8%,?,25%,45µM*,?
O=[N+]([O-])c1cccc(CN2CCN(c3ncccn3)CC2)c1,-7%,?,?,11µM*,2.2µM*
Cc1ccc(S(=O)(=O)N2CCOCC2)cc1C(=O)NCC1CCCO1 (centres undefined),nt,-7%,5%,nt,-5%
CCN1C(=O)[C@@H]2Cc3c([nH]c4ccccc34)C(c3ccc(OC)cc3)N2C1=S (some centres undefined),nt,-30%,1%,35µM*,?
Cc1sc(N/N=C/c2ccco2)nc1-c1ccccc1,-4%,?,-20%,?,?
COc1ccc(N=N/C(=C\O)C(=O)c2cccs2)cc1,?,11µM*,?,20µM*,16µM*
O=C(O)Cc1cc(F)c(S(=O)(=O)N2CCN(S(=O)(=O)c3ccc4c(c3)OCCO4)CC2)cc1F,nt,nt,nt,nt,-35%
COc1ccc(C(=O)Nc2ccccc2C(=O)NC(Cc2c[nH]c3ccccc23)C(=O)O)cc1 (centres undefined),-12%,79µM*,-19%,?,-14%[11.4 µM]
OC(CNCCc1ccc(C(F)(F)F)cc1)COC(c1ccccc1)c1ccccc1 (centres undefined),nt,25µM*,?,?,13µM*
O=C(NC1CCCCC1)c1cc2c(cc1Cl)N1CCCCCC1=NS2(=O)=O,4%,10%,19%,50µM*,-2%
Cc1nc(C)c(-c2csc(NCc3ccco3)n2)s1,nt,50µM*,-18%,?,?
